B1: unnamed (peptide)
chain: RRGPAPPPPPRASRP

The binders below were run against AgAbp1 (assay: SPOT peptide array binding signal intensity (averaged, normalized) (arbitrary units (background-subtracted, floor 0; scale differs between SH3 domains)); higher = stronger binding of the SH3 domain to the peptide).
How it was run: (§1)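 GST-fused SH3 domains, from four yeast species, were produced in E. coli BL21(DE3) and captured on glutathione Sepharose. Membranes of cellulose carrying synthetic 15-mer peptides, in which cysteines had been replaced by serines, were exposed to each domain at 10 μg/ml overnight at 4°C in TBS-based blocking buffer. After anti-GST antibody, an HRP anti-mouse secondary and luminol, spots were imaged and quantified using Genespotter. Binding signal is normalized and background-subtracted spot intensity, averaged over replicates, in arbitrary units that differ between domains.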
In the case of B1, the “SPOT peptide array binding signal intensity” value is reported as 181.

These binders were tested against AgBbc1 in the same assay as above.
How it was run: as §1
For B1, the “SPOT peptide array binding signal intensity” value was 646.

What follows are binders tested against AgBem1-D1 in the same assay as above.
How it was run: as §1
B1 was tested, and the “SPOT peptide array binding signal intensity” value was 410.

Each binder was assayed against AgBzz1-D1 in the same assay as above.
How it was run: as §1
With B1 the “SPOT peptide array binding signal intensity” value was 582.

What follows are binders tested against AgBzz1-D2 in the same assay as above.
How it was run: as §1
B1 was tested, and the “SPOT peptide array binding signal intensity” value was 164.

These binders were tested against AgCyk3 in the same assay as above.
How it was run: as §1
For B1, the “SPOT peptide array binding signal intensity” value was 2.

Each binder was assayed against AgFus1 in the same assay as above.
How it was run: as §1
For B1, the “SPOT peptide array binding signal intensity” value was 23.

Each binder was assayed against AgHof1 in the same assay as above.
How it was run: as §1
B1 was tested, and the “SPOT peptide array binding signal intensity” value was 63.8.

These binders were tested against AgHse1 in the same assay as above.
How it was run: as §1
For B1, the “SPOT peptide array binding signal intensity” value was 32.5.

Each binder was assayed against AgLsb1 in the same assay as above.
How it was run: as §1
With B1 the “SPOT peptide array binding signal intensity” value was 80.2.

Each binder was assayed against AgLsb4 in the same assay as above.
How it was run: as §1
For B1, the “SPOT peptide array binding signal intensity” value was 485.

Each binder was assayed against AgMyo5 in the same assay as above.
How it was run: as §1
With B1 the “SPOT peptide array binding signal intensity” value was 89.

These binders were tested against AgNbp2 in the same assay as above.
How it was run: as §1
For B1, the “SPOT peptide array binding signal intensity” value was 205.

The binders below were run against AgRvs167 in the same assay as above.
How it was run: as §1
For B1, the “SPOT peptide array binding signal intensity” value was 339.

These binders were tested against AgSho1 in the same assay as above.
How it was run: as §1
In the case of B1, the “SPOT peptide array binding signal intensity” value is reported as 13.

These binders were tested against AgSla1-D1-D2 in the same assay as above.
How it was run: as §1
In the case of B1, the “SPOT peptide array binding signal intensity” value is reported as 21.

These binders were tested against AgSla1-D3 in the same assay as above.
How it was run: as §1
For B1, the “SPOT peptide array binding signal intensity” value was 14.

Each binder was assayed against CaAbp1-D1 in the same assay as above.
How it was run: as §1
In the case of B1, the “SPOT peptide array binding signal intensity” value is reported as 1290.

The binders below were run against CaAbp1-D2 in the same assay as above.
How it was run: as §1
In the case of B1, the “SPOT peptide array binding signal intensity” value is reported as 281.

Each binder was assayed against CaBbc1 in the same assay as above.
How it was run: as §1
B1 was tested, and the “SPOT peptide array binding signal intensity” value was 1160.

Each binder was assayed against CaBem1-D1 in the same assay as above.
How it was run: as §1
For B1, the “SPOT peptide array binding signal intensity” value was 1890.

These binders were tested against CaBzz1-D1 in the same assay as above.
How it was run: as §1
B1 was tested, and the “SPOT peptide array binding signal intensity” value was 3450.

The binders below were run against CaBzz1-D2 in the same assay as above.
How it was run: as §1
B1 was tested, and the “SPOT peptide array binding signal intensity” value was 2600.

These binders were tested against CaCyk3 in the same assay as above.
How it was run: as §1
With B1 the “SPOT peptide array binding signal intensity” value was 216.

The binders below were run against CaFus1 in the same assay as above.
How it was run: as §1
B1 was tested, and the “SPOT peptide array binding signal intensity” value was 124.

What follows are binders tested against CaHof1 in the same assay as above.
How it was run: as §1
In the case of B1, the “SPOT peptide array binding signal intensity” value is reported as 6.5.

These binders were tested against CaHse1 in the same assay as above.
How it was run: as §1
In the case of B1, the “SPOT peptide array binding signal intensity” value is reported as 6.75.

The binders below were run against CaLsb1 in the same assay as above.
How it was run: as §1
For B1, the “SPOT peptide array binding signal intensity” value was 0.75.

These binders were tested against CaLsb4 in the same assay as above.
How it was run: as §1
For B1, the “SPOT peptide array binding signal intensity” value was 1000.

Each binder was assayed against CaMyo5 in the same assay as above.
How it was run: as §1
In the case of B1, the “SPOT peptide array binding signal intensity” value is reported as 9.

What follows are binders tested against CaNbp2 in the same assay as above.
How it was run: as §1
With B1 the “SPOT peptide array binding signal intensity” value was 209.

What follows are binders tested against CaRvs167 in the same assay as above.
How it was run: as §1
In the case of B1, the “SPOT peptide array binding signal intensity” value is reported as 805.

Each binder was assayed against CaRvs167-3 in the same assay as above.
How it was run: as §1
B1 was tested, and the “SPOT peptide array binding signal intensity” value was 11.

The binders below were run against CaSho1 in the same assay as above.
How it was run: as §1
With B1 the “SPOT peptide array binding signal intensity” value was 18.5.

These binders were tested against CaSla1-D1-D2 in the same assay as above.
How it was run: as §1
B1 was tested, and the “SPOT peptide array binding signal intensity” value was 2130.

Each binder was assayed against CaSla1-D3 in the same assay as above.
How it was run: as §1
For B1, the “SPOT peptide array binding signal intensity” value was 143.

Each binder was assayed against ScAbp1 in the same assay as above.
How it was run: as §1
With B1 the “SPOT peptide array binding signal intensity” value was 272.

What follows are binders tested against ScBbc1 in the same assay as above.
How it was run: as §1
B1 was tested, and the “SPOT peptide array binding signal intensity” value was 150.

Each binder was assayed against ScBem1-D1 in the same assay as above.
How it was run: as §1
For B1, the “SPOT peptide array binding signal intensity” value was 6.

These binders were tested against ScBzz1-D1 in the same assay as above.
How it was run: as §1
With B1 the “SPOT peptide array binding signal intensity” value was 457.

The binders below were run against ScBzz1-D2 in the same assay as above.
How it was run: as §1
In the case of B1, the “SPOT peptide array binding signal intensity” value is reported as 68.5.

These binders were tested against ScCyk3 in the same assay as above.
How it was run: as §1
B1 was tested, and the “SPOT peptide array binding signal intensity” value was 16.

The binders below were run against ScFus1 in the same assay as above.
How it was run: as §1
In the case of B1, the “SPOT peptide array binding signal intensity” value is reported as 12.5.

Each binder was assayed against ScHof1 in the same assay as above.
How it was run: as §1
B1 was tested, and the “SPOT peptide array binding signal intensity” value was 12.2.

What follows are binders tested against ScHse1 in the same assay as above.
How it was run: as §1
B1 was tested, and the “SPOT peptide array binding signal intensity” value was 28.5.

Each binder was assayed against ScLsb1 in the same assay as above.
How it was run: as §1
B1 was tested, and the “SPOT peptide array binding signal intensity” value was 132.

The binders below were run against ScLsb2 in the same assay as above.
How it was run: as §1
B1 was tested, and the “SPOT peptide array binding signal intensity” value was 54.

Each binder was assayed against ScLsb3 in the same assay as above.
How it was run: as §1
With B1 the “SPOT peptide array binding signal intensity” value was 1380.

Each binder was assayed against ScLsb4 in the same assay as above.
How it was run: as §1
With B1 the “SPOT peptide array binding signal intensity” value was 892.

The binders below were run against ScMyo3 in the same assay as above.
How it was run: as §1
In the case of B1, the “SPOT peptide array binding signal intensity” value is reported as 160.

The binders below were run against ScMyo5 in the same assay as above.
How it was run: as §1
With B1 the “SPOT peptide array binding signal intensity” value was 279.

The binders below were run against ScNbp2 in the same assay as above.
How it was run: as §1
For B1, the “SPOT peptide array binding signal intensity” value was 158.

These binders were tested against ScPex13 in the same assay as above.
How it was run: as §1
In the case of B1, the “SPOT peptide array binding signal intensity” value is reported as 1150.

What follows are binders tested against ScRvs167 in the same assay as above.
How it was run: as §1
B1 was tested, and the “SPOT peptide array binding signal intensity” value was 2010.

These binders were tested against ScSho1 in the same assay as above.
How it was run: as §1
For B1, the “SPOT peptide array binding signal intensity” value was 668.

Each binder was assayed against ScSla1-D1-D2 in the same assay as above.
How it was run: as §1
In the case of B1, the “SPOT peptide array binding signal intensity” value is reported as 4710.

These binders were tested against ScSla1-D3 in the same assay as above.
How it was run: as §1
With B1 the “SPOT peptide array binding signal intensity” value was 8.25.

Each binder was assayed against SpAbp1-D1 in the same assay as above.
How it was run: as §1
B1 was tested, and the “SPOT peptide array binding signal intensity” value was 726.

Each binder was assayed against SpBbc1 in the same assay as above.
How it was run: as §1
For B1, the “SPOT peptide array binding signal intensity” value was 24.

Each binder was assayed against SpBzz1-D1 in the same assay as above.
How it was run: as §1
In the case of B1, the “SPOT peptide array binding signal intensity” value is reported as 1820.

The binders below were run against SpBzz1-D2 in the same assay as above.
How it was run: as §1
In the case of B1, the “SPOT peptide array binding signal intensity” value is reported as 340.

What follows are binders tested against SpCyk3 in the same assay as above.
How it was run: as §1
B1 was tested, and the “SPOT peptide array binding signal intensity” value was 13.

These binders were tested against SpHof1 in the same assay as above.
How it was run: as §1
For B1, the “SPOT peptide array binding signal intensity” value was 52.

The binders below were run against SpHof1-2 in the same assay as above.
How it was run: as §1
In the case of B1, the “SPOT peptide array binding signal intensity” value is reported as 27.8.

What follows are binders tested against SpHof1-3 in the same assay as above.
How it was run: as §1
For B1, the “SPOT peptide array binding signal intensity” value was 420.

These binders were tested against SpHse1 in the same assay as above.
How it was run: as §1
For B1, the “SPOT peptide array binding signal intensity” value was 37.8.

What follows are binders tested against SpLsb1 in the same assay as above.
How it was run: as §1
In the case of B1, the “SPOT peptide array binding signal intensity” value is reported as 107.

What follows are binders tested against SpLsb4 in the same assay as above.
How it was run: as §1
In the case of B1, the “SPOT peptide array binding signal intensity” value is reported as 1730.

The binders below were run against SpMyo1 in the same assay as above.
How it was run: as §1
B1 was tested, and the “SPOT peptide array binding signal intensity” value was 391.

Each binder was assayed against SpNbp2 in the same assay as above.
How it was run: as §1
In the case of B1, the “SPOT peptide array binding signal intensity” value is reported as 15.5.

What follows are binders tested against SpPex13 in the same assay as above.
How it was run: as §1
B1 was tested, and the “SPOT peptide array binding signal intensity” value was 2.

These binders were tested against SpRvs167 in the same assay as above.
How it was run: as §1
B1 was tested, and the “SPOT peptide array binding signal intensity” value was 2270.

These binders were tested against SpSla1-D1-D2 in the same assay as above.
How it was run: as §1
With B1 the “SPOT peptide array binding signal intensity” value was 571.

These binders were tested against SpSla1-D3 in the same assay as above.
How it was run: as §1
B1 was tested, and the “SPOT peptide array binding signal intensity” value was ≤ 0.

From the supplement of paper PMC4466140
